27 compounds from PubChem BioAssay (NCATS) can be followed below.

SMILES strings stand for the structures. Inconclusive results are not listed. Where a call stands in place of a potency, no number is given. Activity calls are given as the source filed them. Calls follow the shape of the dose curve; as a rule, active = well fitted inhibition curve with a large enough effect; inconclusive = small, poorly fitted or top-dose-only effect; inactive = flat fitted curve, though single readings scatter. Where a SMILES comes first, the peptide text is derived from it. Bridges are numbered along the chain shown (N, C = ends).

The target of this test is Glutathione peroxidase 1 (Homo sapiens) (UniProt P07203). Put plainly: Primary qHTS Assay for Inhibitors of Recombinant Selenoprotein Glutathione Peroxidase 1 (GPX1) (AID 1845191). Also: nearly all actives have a fitted effect of over 65% in size. The note with it: recombinant GPX1, GR-coupled NADPH fluorescence, 15 min; series mostly up to 48.8 µM. In a few lines: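 10 nM GPX1 + cpd, 30 min RT; start w/ 1 mM GSH, 0.5 mM cumene hydroperoxide, 0.5 mM NADPH, 100 nM GR, 0.01% BSA; buffer 50 mM Tris-HCl pH 7.5, 2 mM EDTA, 150 mM NaCl; Fl 340/450, 0 & 15 min.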
Glutathione peroxidase 1 (Homo sapiens), sequence (P07203 whole entry, looked up): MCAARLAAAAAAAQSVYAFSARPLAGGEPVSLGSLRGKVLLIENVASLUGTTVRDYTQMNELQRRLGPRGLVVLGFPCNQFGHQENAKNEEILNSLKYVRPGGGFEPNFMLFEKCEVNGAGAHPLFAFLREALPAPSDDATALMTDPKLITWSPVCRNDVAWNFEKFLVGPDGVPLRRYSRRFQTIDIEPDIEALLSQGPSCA
In general terms: Quantitative high-throughput screening tests each substance at several concentrations.
In the case of `Cc1cc(-c2nc3ncccc3o2)ccc1NC(=O)COc1ccc(C(C)(C)C)cc1`, the Potency entry is “inactive”.
As for `Cc1ccc2nc(NC(=O)CSc3nc4c(c(=O)n3C)SC(C)C4)sc2c1` (configuration not stated), the entry is “inactive”.
Take `CO[C@H]1C[C@@H]2CC[C@@H](C)[C@@](O)(O2)C(=O)C(=O)N2CCCC[C@H]2C(=O)O[C@H]([C@H](C)C[C@@H]2CC[C@@H](OCCO)[C@H](OC)C2)CC(=O)[C@H](C)/C=C(/C)[C@@H](O)[C@@H](OC)C(=O)[C@H](C)C[C@H](C)\C=C/C=C\C=C/1C`: the Potency entry was “inactive”.
As for `CC(NC(=O)c1ccccc1N=Cc1c(O)ccc2ccccc12)c1ccccc1` (configuration not stated), the Potency result is “inactive”.
In the case of `Nc1nc(CC(=O)Nc2ccc(CCNC[C@H](O)c3ccccc3)cc2)cs1`, the Potency entry is “inactive”.
With `CCC(=O)OCC(=O)[C@]1(OC(=O)CC)[C@H](C)C[C@H]2[C@H]3[C@H]([C@@H](O)C[C@@]21C)[C@@]1(C)C=CC(=O)C=C1C[C@H]3Cl`, the Potency entry was “inactive”.
Turning to `CN1C(=O)[C@]23C[C@H]4C(C)(C)[C@]5(CNc6c5ccc5c6OC=CC(C)(C)O5)C[C@@]41CN2CC[C@@]3(C)O`, the Potency result was “inactive”.
As for `CS(=O)(=O)n1cc2c(n1)CN([C@H]1CO[C@H](c3cc(F)ccc3F)[C@@H](N)C1)C2`, the Potency result is “inactive”.
For `O=C1CCC(C(=O)O)N1` (configuration not stated) the value was “inactive”.
As for `COc1ccc(C[C@H](NC(=O)[C@H](C)NC(=O)CN2CCOCC2)C(=O)N[C@@H](Cc2ccccc2)C(=O)[C@@]2(C)CO2)cc1`, the entry is “inactive”; as for `CN[C@@H]1[C@H](O[C@H]2[C@H](O[C@@H]3[C@@H](O)[C@H](O)[C@@H](N=C(N)N)[C@H](O)[C@H]3NC(=N)N)O[C@@H](C)[C@]2(O)CO)O[C@@H](CO)[C@H](O)[C@H]1O`, “inactive”.
Turning to `C[C@@H]1NC(=O)[C@@H]2CCCN2C(=O)[C@H](CC(N)=O)NC(=O)[C@@H]2CSSC[C@H](N)C(=O)N[C@H]3CSSC[C@H](NC1=O)C(=O)N[C@@H]([C@@H](C)O)C(=O)NCC(=O)N[C@H](C(=O)N[C@@H](Cc1ccc(O)cc1)C(=O)O)CSSC[C@H](NC(=O)[C@H](Cc1ccc(O)cc1)NC(=O)[C@H](CCC(=O)O)NC3=O)C(=O)N2` (H-CCEYCCNPACTGCY-OH; disulfide 1-6, 2-10, 5-13), the Potency result was “inactive”.
`C=C1/C(=C/C=C2\CCC[C@]3(C)[C@@H]([C@H](C)CCCC(C)(C)O)CC[C@@H]23)C[C@@H](O)[C@@H](OCCCO)[C@@H]1O`: the Potency result was “inactive”.
As to `O=[N+]([O-])c1cc(S(=O)(=O)Nc2ccc(O)c3ccccc23)ccc1Cl`, the Potency entry was “inactive”.
Turning to `N#Cc1c(N2C[C@@H]3NCCO[C@H]3C2)c(F)cc2c(=O)c(C(=O)O)cn(C3CC3)c12`, the Potency result is “inactive”.
In the case of `COc1cc(N)cn[n+]1-c1ccccc1`, the Potency entry was “inactive”.
`Fc1ccc(N2CCN(c3nc4ccccc4c4nc(-c5cccnc5)nn34)CC2)cc1`: the Potency entry is “inactive”.
Regarding `CN(C)c1ccc(C(=O)NCCCCCC(=O)NO)cc1`, the Potency entry is “inactive”.
Take `CC1(COc2ccc(N3CCC(Oc4ccc(OC(F)(F)F)cc4)CC3)cc2)Cn2cc([N+](=O)[O-])nc2O1` (configuration not stated): the Potency entry was “inactive”.
Turning to `C=CS(=O)(=O)N1CCCN(c2cc(NCCC(=O)O)nc(-c3ccccn3)n2)CC1`, the Potency result is “inactive”.
`COc1ccc(-c2c(C)nn3c4c(cnc23)C(=O)CC(c2ccc(C)cc2)C4)cc1` (configuration not stated): the Potency result was “inactive”.
Consider `O=c1cc(N2CCOCC2)oc2c1ccc1ccccc12`, for which the Potency entry was “inactive”.
Consider `CN1CCN(C(c2ccc(F)cc2)c2sc3nc(-c4ccco4)nn3c2O)CC1` (configuration not stated), for which the Potency entry was “inactive”.
As to `Cn1cc(C2=C(c3cn(CCCN)c4ccccc34)C(=O)NC2=O)c2ccccc21`, the Potency entry was “inactive”.
As for `CNCCN1CCC(OCc2ccccc2)CC1`, the Potency entry was “inactive”.
For `Clc1cccc(N2CCN(c3nc4ccccc4c4nc(-c5cccnc5)nn34)CC2)c1` the value was “inactive”; for `COC(=O)CCSC/C=C(\C)CCn1cc(CCc2ccc(-c3ccccc3)cc2)nn1`, “inactive”.
